A selection: hits, their analogues and other compounds. The true share with any hit is near 6.8%.
C diff HTS: blocks growth of Clostridium difficile; growth activity, negative = inhibition, % at 16 µg/mL (by protocol); Clostridium difficile clinical isolate growth, OD600, 24 h; stronger effect = lower value; actives 0.25% (n = 86,000); AID 1259249;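 active = mean growth activity at or below -80% and every replicate also at or below -80%; inconclusive = mean at or below -80% but some replicate above -80%; inactive = mean growth activity above -80%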
Pf Dd2 growth: blocks growth of Plasmodium falciparum Dd2 parasites; P. falciparum Dd2 growth, SYBR Green, 72 h; stronger effect = lower value; activity change, % at 10 µM; actives 2.3% (n = 94,000); AID 1159554; in the data active = activity change below about -80%; inconclusive = no clear call, values can overlap the other calls
Tcruzi prolif: blocks T. cruzi growth in NIH3T3 culture; actives 5.9% (n = 77,000); AID 624255; T. cruzi beta-gal in NIH3T3, GalScreen luminescence, 90 h; inhibition, % at 8.34 µM;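 active = mean inhibition above about 93%, with at least 55% of replicates each passing it, limit read from the data, passing the limit was not always enough; inconclusive = only one of those two conditions holds; inactive = neither condition holds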
Hits are given with their value; ! = not confirmed by another sample.

`C[C@@H]1CN([C@@H](C)CO)C(=O)c2c(c3ccccc3n2C)-c2ccccc2CO[C@@H]1CN(C)C(=O)[C@H](C)c1ccccc1` gave C diff HTS inactive and Pf Dd2 growth -87.
`COc1ccc(NC(=O)Nc2ccc3c(c2)C(=O)N([C@H](C)CO)C[C@@H](C)[C@@H](CN(C)S(=O)(=O)c2ccc(OC)cc2)O3)cc1` gave C diff HTS inactive, Pf Dd2 growth inactive and Tcruzi prolif inactive.
C[C@H]1CCCCO[C@@H](CN(C)Cc2ccc(C(F)(F)F)cc2)[C@@H](C)CN([C@@H](C)CO)C(=O)c2cc(NC(=O)CCCN(C)C)ccc2O1 was read as C diff HTS inactive, Pf Dd2 growth -85.1 and Tcruzi prolif inactive.
CCC(=O)Nc1ccc2c(c1)C(=O)N(C)C[C@H](OC)[C@H](C)CN(Cc1ccccn1)[C@H](C)CO2 was read as Pf Dd2 growth inactive and Tcruzi prolif inactive.
C[C@@H]1CN([C@@H](C)CO)C(=O)c2cccc(NC(=O)Nc3ccc(C(F)(F)F)cc3)c2O[C@@H]1CN(C)Cc1ccc(C(F)(F)F)cc1 was read as C diff HTS -103, Pf Dd2 growth inactive and Tcruzi prolif inactive.
For Cc1ccc(S(=O)(=O)Nc2ccc3c(c2)C(=O)N([C@@H](C)CO)C[C@H](C)[C@H](CN(C)S(=O)(=O)c2ccc(C)cc2)OCCCC[C@@H](C)O3)cc1 the results were Pf Dd2 growth inactive and Tcruzi prolif inactive.
C[C@H]1CN([C@@H](C)CO)C(=O)c2cc(NS(=O)(=O)c3cn(C)cn3)ccc2O[C@@H]1CN(C)Cc1ccccc1 was read as C diff HTS inactive, Pf Dd2 growth inactive and Tcruzi prolif inactive.
N#C[C@@H]1[C@H](c2ccc(C#CC3CCCC3)cc2)[C@H](CO)N1S(=O)(=O)c1ccccc1 was read as C diff HTS inactive, Pf Dd2 growth inactive and Tcruzi prolif inactive.
COc1cccc(NC(=O)N(C)C[C@@H]2Oc3cc(C#CC4(O)CCCC4)ccc3S(=O)(=O)N([C@@H](C)CO)C[C@H]2C)c1 was read as C diff HTS inactive and Pf Dd2 growth inactive.
`CNC[C@@H]1Oc2cc(C#Cc3ccncc3)ccc2S(=O)(=O)N([C@H](C)CO)C[C@@H]1C` gave C diff HTS inactive and Pf Dd2 growth inactive.
`CO[C@H]1CN(C)C(=O)c2ccc(NS(C)(=O)=O)cc2OC[C@H](C)NC[C@@H]1C` gave C diff HTS inactive and Pf Dd2 growth inactive.
`C[C@@H]1CN([C@H](C)CO)C(=O)c2c(c3ccccc3n2C)-c2ccccc2CO[C@H]1CN(C)S(=O)(=O)c1ccc(Cl)cc1` gave Pf Dd2 growth -84.1 and Tcruzi prolif inactive.
`COC(=O)C[C@H]1CC[C@H]2[C@@H](COC[C@H](O)CN2S(=O)(=O)c2ccccc2C)O1` gave C diff HTS inactive, Pf Dd2 growth inactive and Tcruzi prolif inactive.
Screening N#C[C@@H]1[C@H](c2ccccc2C2=CCCC2)[C@H](CO)N1C(=O)NC1CCCC1 returned C diff HTS inactive and Pf Dd2 growth inactive.
For C[C@@H]1CN([C@H](C)CO)C(=O)c2cccc(NC(=O)Nc3ccc(C(F)(F)F)cc3)c2O[C@@H]1CN(C)S(=O)(=O)c1ccccc1 the results were Pf Dd2 growth inactive and Tcruzi prolif inactive.
`COc1ccc(NC(=O)N(C)C[C@@H]2OCc3ccccc3-c3c(n(C)c4ccccc34)C(=O)N([C@@H](C)CO)C[C@@H]2C)c(OC)c1` gave C diff HTS inactive, Pf Dd2 growth -83 and Tcruzi prolif inactive.
`C[C@@H]1CCCCO[C@H](CN(C)S(=O)(=O)c2ccc(Cl)cc2)[C@@H](C)CN([C@H](C)CO)C(=O)c2cc(NC(=O)CCCCCC(=O)Nc3ccccc3N)ccc2O1` gave C diff HTS inactive and Pf Dd2 growth -85.
`C[C@@H]1CN([C@@H](C)CO)C(=O)c2cc(-c3ccc(C#N)cc3)cnc2O[C@H]1CN(C)C(=O)Nc1ccc(C(F)(F)F)cc1` gave C diff HTS inactive and Pf Dd2 growth inactive.
`C[C@H](CO)N1C[C@H](C)[C@H](CN(C)CC2CCCCC2)Oc2c(NS(=O)(=O)c3cn(C)cn3)cccc2C1=O` gave C diff HTS inactive, Pf Dd2 growth inactive and Tcruzi prolif inactive.
For CO[C@@H]1CN(C)C(=O)c2ccc(NC(=O)c3cc(C)on3)cc2OC[C@@H](C)N(S(=O)(=O)c2cccc(C)c2)C[C@H]1C the results were Pf Dd2 growth -85.6.
`Cc1noc(C)c1S(=O)(=O)N(C)C[C@H]1OCCCC[C@H](C)Oc2ccc(NC(=O)c3ccccc3)cc2C(=O)N([C@@H](C)CO)C[C@@H]1C` gave C diff HTS inactive, Pf Dd2 growth -86 and Tcruzi prolif inactive.
`COCCNC[C@@H]1[C@@H](c2ccccc2)[C@@H](CO)N1c1nc(C)c(C)s1` gave C diff HTS inactive, Pf Dd2 growth inactive and Tcruzi prolif inactive.
For COc1ccc2c3c(n(C)c2c1)[C@@H](CO)N(Cc1cccc(Cl)c1)CC31CCN(C(C)=O)CC1 the results were C diff HTS inactive and Pf Dd2 growth inactive.
For COc1ccc(S(=O)(=O)Nc2ccc3c(c2)CC(=O)N([C@@H](C)CO)C[C@H](C)[C@H](CN(C)S(=O)(=O)c2ccc(OC)cc2)O3)cc1 the results were C diff HTS inactive, Pf Dd2 growth -86 and Tcruzi prolif inactive.
For Cc1noc(C)c1S(=O)(=O)Nc1cccc2c1O[C@@H](CN(C)Cc1ccc(-c3ccccc3)cc1)[C@@H](C)CN([C@@H](C)CO)C2=O the results were Pf Dd2 growth inactive and Tcruzi prolif inactive.
For C/C=C/c1ccc(C2[C@@H]3CN(C(=O)Nc4ccc(C(F)(F)F)cc4)C[C@H]2N3)cc1 (stereo partly drawn) the results were C diff HTS inactive and Pf Dd2 growth -82!.
`COc1ccc(S(=O)(=O)N(C)C[C@H]2OCCCC[C@H](C)Oc3ccc(NC(=O)Nc4cccc5ccccc45)cc3C(=O)N([C@H](C)CO)C[C@@H]2C)cc1` gave C diff HTS inactive, Pf Dd2 growth inactive and Tcruzi prolif inactive.
Screening C[C@H]1CN([C@@H](C)CO)S(=O)(=O)c2ccc(C#CC3CC3)cc2O[C@@H]1CN(C)C(=O)c1ccncc1 returned C diff HTS inactive, Pf Dd2 growth inactive and Tcruzi prolif inactive.
Screening COc1cccc(-c2ccc3c(c2)[C@@H]2[C@@H](CCN2C(=O)Nc2ccccc2OC)[C@@H](CO)N3C)c1 returned C diff HTS -97, Pf Dd2 growth inactive and Tcruzi prolif inactive.
Screening C[C@H]1CN([C@@H](C)CO)S(=O)(=O)c2ccc(-c3ccccc3)cc2O[C@H]1CN(C)Cc1ccccc1 returned C diff HTS inactive, Pf Dd2 growth inactive and Tcruzi prolif inactive.
`C[C@@H]1CCCCO[C@@H](CN(C)Cc2ccncc2)[C@@H](C)CN([C@@H](C)CO)C(=O)c2cc(NC(=O)C3CCCCC3)ccc2O1` gave C diff HTS inactive, Pf Dd2 growth inactive and Tcruzi prolif inactive.
Screening C[C@@H]1CCCCO[C@@H](CN(C)C(=O)C2CCCCC2)[C@@H](C)CN([C@@H](C)CO)C(=O)c2cc(NC(=O)Nc3ccc(F)cc3)ccc2O1 returned C diff HTS inactive, Pf Dd2 growth inactive and Tcruzi prolif inactive.
Screening COC(=O)[C@@H]1[C@@H](CO)[C@@H]2Cn3c(ccc(-c4ccccc4OC)c3=O)[C@@H]2N1CC1CCCCC1 returned C diff HTS inactive and Pf Dd2 growth inactive.

Screening results from PubChem.
